Bioassay records from PubChem BioAssay.
U2OS ROS induce – ROS inducers in U2OS cancer cells, primary screen, cell-based, H2DCF-DA fluorescence. U2OS ROS induction. ROS induction (% of piperlongumine), % at 10 µM. actives 2% (n = 46,000); in the data active = ROS induction above about 79%, passing the limit was not always enough;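 note: 0% = DMSO vehicle median and 100% = reference compound median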
* = called active by the depositor. Only a selection was taken, and hits are over-represented in it overall.

SMILES | U2OS ROS induce
Cc1cc2nc(SCc3ccccc3C#N)[nH]c2cc1C | 127*
C=CCn1c(SCC(=O)Nc2ccc(C)cc2)nc2sc3c(c2c1=O)CCCC3 | 11
COc1cccc(C(=O)NCCc2csc3nc(-c4ccc(C)cc4)nn23)c1OC | -11
CC(C)(C)c1ccc(C(=O)Nc2c3c(nn2-c2ccc(Cl)cc2)CSC3)cc1 | 8
CN(C(=O)CSc1nc(N)c2c3c(sc2n1)CSC(C)(C)C3)c1ccccc1 | 122*
C[C@@H]1CN([C@@H](C)CO)C(=O)Cc2cc(NS(=O)(=O)c3cn(C)cn3)ccc2O[C@@H]1CN(C)S(C)(=O)=O | 109*
CCn1cc(CCCC(=O)NCCc2ccc(Cl)cc2)c2ccccc21 | -5
Cc1ccc(N(CC(=O)c2ccccc2)CC(=O)c2ccc(Cl)cc2)cc1 | 5
CC12CCC(c3nnc(SCC(=O)Nc4cccc(C(F)(F)F)c4)nc31)C2(C)C (configuration not stated) | -7
COc1ccc(CN(C)C[C@@H]2Oc3ccc(NC(=O)C4CC4)cc3CC(=O)N([C@H](C)CO)C[C@@H]2C)cc1 | 104*
C[C@@H]1CN([C@@H](C)CO)C(=O)Cc2cc(NS(=O)(=O)c3cn(C)cn3)ccc2O[C@@H]1CN(C)Cc1ccncc1 | 0
CCCCn1c(CCNC(=O)c2ccco2)nc2ccccc21 | 81*
C=CCNC(=O)[C@@H]1[C@H]2C(=O)O[C@H](c3ccccc3)[C@H](c3ccccc3)N2[C@H](c2ccccc2OCCO)[C@@]12C(=O)N(C(=O)OCCOC)c1ccc(C#CC3(O)CCCCCC3)cc12 | 98*
CCOC(=O)N1CCN(C(=O)CSc2nnc(Cc3cccn3C)n2-c2ccc(F)cc2)CC1 | 1
CN(Cc1ccccc1)C(=O)CCN1C(=O)COc2ccccc21 | -15
COc1ccc([Si](C)(C)[C@@H]2[C@@H](CCO)O[C@]3(C(=O)N(Cc4ccc(N5CCOC5=O)cc4)c4ccccc43)[C@H]2C)cc1 | 240*
O=C(CSc1nccc(-c2csc(COc3ccccc3Cl)n2)n1)c1ccccc1 | -3
Cc1ccc(Sc2c(CS(=O)(=O)c3ccccc3)[nH]c3ccccc23)cc1 | -1
CCN(CC)S(=O)(=O)c1cc(-c2nnc(-c3ccc(C)cc3)o2)ccc1C | 33
Cc1cccc(-n2ncc3c(Nc4ccc(-c5ccccc5)cc4)ncnc32)c1 | 4
O=C(NO)c1ccc(C(=O)N/N=C/c2cc3c(cc2Br)OCO3)cc1 | -16
Cc1cc(/C=C2/C(=N)N3C=CSC3=NC2=O)c(C)n1-c1ccccc1 | 220*
NC(=O)c1c(NC(=O)c2cnn3c(C(F)F)cc(-c4ccccc4)nc23)sc2c1CCC2 | 12
CCc1ccccc1N(CC)C(=O)c1cc2c(s1)-c1c(C)cccc1OC2 | 0
COc1ccc(OC)c2c(N3CCOCC3)cc(C(F)(F)F)nc12 | -17
SMILES | U2OS ROS induce
O=C(O)CSc1nnc(Cn2c(=O)sc3ccccc32)n1-c1cccc(C(F)(F)F)c1 | 40
CC(C)COc1ccc(C(=S)N2CCCCC2)cc1 | 1
Cc1cc2nc(SCC(=O)NN)[nH]c2cc1C | -26
CCOc1ccc(OCCSc2nc3ccccc3n2Cc2ccccc2)cc1 | 12
COCCOC(=O)N1C(=O)[C@@]2(c3ccccc31)[C@H](c1ccc(O)cc1)N1[C@H](c3ccccc3)[C@H](c3ccccc3)OC(=O)[C@H]1[C@@H]2C(=O)NC[C@H](O)c1ccccc1 | 10
O=C1NC(=O)N(c2ccccc2F)C(=O)/C1=C/c1cn(CC(=O)N2CCCC2)c2ccccc12 | 100*
CC1(C)OC(=O)C=C(c2ccc(Cl)cc2)O1 | -6
Cc1ccc(S(=O)(=O)Nc2ccc3c(c2)C(=O)N([C@H](C)CO)C[C@H](C)[C@H](CN(C)CC2CCCCC2)OCCCC[C@@H](C)O3)cc1 | 46
O=C(Oc1ccc(N(Cc2cccs2)C2=NS(=O)(=O)c3ccccc32)cc1)c1ccccc1 | 57
COc1ccc(-n2ncc(C(=O)NCc3ccc(-c4cccs4)cc3)c2C)cc1 | 9
COc1ccc(C#Cc2cnc3c(c2)C(=O)N([C@H](C)CO)C[C@H](C)[C@H](CN(C)C(=O)Nc2ccc4c(c2)OCO4)O3)cc1OC | 118*
N#Cc1cccnc1N1CCN(C(=O)Nc2cccc3ccccc23)CC1 | -11
O=C(NCc1ccccc1)C1CCN(C(=O)c2ccccc2)CC1 | -3
CCc1ccc(/C=C2\Sc3ccccc3N(CC(=O)O)C2=O)cc1 | 15
O=C(NCc1ccco1)c1cc(-c2ccc(F)cc2)no1 | -1
Cc1ccc(Nc2nc(Nc3ccc(C)cc3)nc(-n3sc(=S)nc3C)n2)cc1 | 54
Cc1nc(SC2CCCCN(C(=O)c3ccc(Cl)cc3)C2=O)c2c3c(sc2n1)CCCC3 (configuration not stated) | 35
CCOc1ccc(N=c2scc(-c3ccc(Cl)s3)n2C)cc1 | -7
O=C(NC1CCCC1)C1c2ccccc2Oc2ccccc21 | 0
COc1ccc(-c2cc(-c3ccccc3)c(C#N)c(SC3CCCCC3=O)n2)cc1 (configuration not stated) | 27
O=C(Cc1ccccc1)Nn1c(SCC(=O)c2ccccc2)nc2ccccc2c1=O | 1
CCOC(=O)N1CCC(n2c(SCC(=O)Nc3ccc(C)cc3)nc3ccccc3c2=O)CC1 | 25
Cc1noc(C)c1NC(=O)Nc1ccc2c(c1)CC(=O)N([C@H](C)CO)C[C@@H](C)[C@@H](CN(C)Cc1ccc3c(c1)OCO3)O2 | 7
O=C(Cn1c(=O)oc2cc(S(=O)(=O)NC3CCCCC3)ccc21)N1CCCCCC1 | -5
COc1ccc([Si](C)(C)[C@@H]2[C@@H](CCO)O[C@]3(C(=O)N(Cc4ccc(NC(C)=O)cc4)c4ccccc43)[C@H]2C)cc1 | 93*
SMILES | U2OS ROS induce
COc1cc2c(cc1OC)CN(C(=O)[C@H]1[C@@H]3C(=O)O[C@@H](c4ccccc4)[C@@H](c4ccccc4)N3[C@@H](c3ccc(OCCO)cc3)[C@]13C(=O)Nc1ccc(C#CC4=CCCCC4)cc13)CC2 | 61
COc1ccc(CCNC(=O)CCn2c(SCC#N)nc3ccccc3c2=O)cc1OC | 24
Cc1noc(C)c1NC(=O)Nc1cccc2c1O[C@H](CN(C)Cc1ccc(Oc3ccccc3)cc1)[C@H](C)CN([C@@H](C)CO)C2=O | -4
Cc1ccccc1OCCCC(=O)Nc1cccc(C(F)(F)F)c1 | 3
Cc1nc2ccc(S(=O)(=O)NCC(=O)N3CCCC3)cc2s1 | -7
Cc1nc2c3ccccc3nc(SCc3cc(F)cc4c3OCOC4)n2n1 | -4
NC(=O)CSc1cn(CC(=O)N2CCOCC2)c2ccccc12 | -15
CC(C)CNc1ncnc2c1c(-c1ccccc1)cn2-c1ccccc1 | 50
CCCNC(=O)c1cnn(-c2ccccc2)c1-n1cccc1 | 17
O=C(Cn1c2ccccc2c2ccccc21)Sc1nc2ccccc2s1 | 12
C=CCc1c(C)c(C#N)c2nc3ccccc3n2c1NCCc1ccc(OC)c(OC)c1 | 133*
COC(=O)c1ccccc1C(=O)c1ccccc1 | 7
C[C@H](CO)N1C[C@H](C)[C@H](CN(C)C(=O)Nc2ccc(F)cc2)Oc2ncc(C#Cc3ccc(C(F)(F)F)cc3)cc2C1=O | 49
CCCCN1Cc2c(n(CC(=O)c3ccc(OC)cc3)c3cc(-c4ccccc4)nn3c2=O)C1=O | 170*
CCCNS(=O)(=O)c1ccc2c(c1)OCC(=O)N2 | -5
C[C@@H]1CN([C@@H](C)CO)C(=O)c2cccc(NC(=O)Nc3ccc(C(F)(F)F)cc3)c2O[C@H]1CN(C)Cc1ccc(C(=O)Nc2ccccc2N)cc1 | 91*
